Screening results as filed in PubChem BioAssay.
Tau fluor cs = counter-screen for tau fibril formation inhibitors. tau K18 P301L Alexa594 fluorescence, heparin fibrillization. Potency, µM (highest dose often 57.7 µM). actives 0.93% (n = 280,000). AID 1463; note: nearly all actives have a fitted effect of over 55% in size
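Human tau K18 P301L (15 uM unlabeled, 0.24 uM Alexa 594-labeled) in 100 mM sodium acetate pH 7 with 20 uM heparin, 6 hr at 37 C. ThT 30 uM added, 1 hr ambient; Alexa 594 FP and total fluorescence read at 555/632 nm.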
Tau fibril FP = inhibitors of human tau fibril formation. P10636. K18 P301L tau heparin fibrillization, Alexa594 FP, 6 h. Potency, µM (top dose mostly 57.7 µM), most hits filed as inhibitors. actives 0.39% (n = 280,000); note: nearly all actives have a fitted effect of over 55% in size
Target sequence (P10636 561-689 P618L limits assumed): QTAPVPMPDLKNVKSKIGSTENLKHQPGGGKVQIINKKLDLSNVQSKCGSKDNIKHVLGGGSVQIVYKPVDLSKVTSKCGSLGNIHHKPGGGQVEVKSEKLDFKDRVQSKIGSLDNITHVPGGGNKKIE
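Steps: dispense K18 P301L tau (15 uM plus 0.24 uM Alexa 594 tracer, final) in pH 7 sodium acetate; add compound; add heparin (20 uM final); incubate 6 hr, 37 C; add ThT (30 uM final); after 1 hr ambient, read FP.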
Coupling enz = coupling enzyme interference in Giardia aldolase counter-screen; actives 0.67% (n = 290,000); AID 2472; coupling enzyme system counterscreen, AmpLite Red fluorescence; activity change, negative = inhibition, % at 58.2 µM, hits read low; in the data active = activity change below about -30%
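First, compound is pin-transferred into glyceraldehyde-3-phosphate coupling-enzyme reagent at 57.5 uM final and held 10 min at RT. Next, substrate, coupling system and AmpLite Red are added. After 20 min RT, fluorescence (525/598 nm) is read.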
USP1-UAF1 inh = blocks the human USP1/UAF1 deubiquitinase complex; actives 0.23% (n = 390,000); Potency, µM (doses to about 57.1 µM), actives largely listed as inhibitors; recombinant USP1/UAF1, Ub-Rhodamine cleavage fluorescence; O94782; AID 743255; note: nearly all actives have a fitted effect of over 60% in size
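In this screen, compounds sit with the deubiquitinase complex (1nM) for 15 min at room temperature before Ub-Rho is added at 150nM final. Fluorescence rise is then followed for 6 reads every 60 seconds.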
Tau ThT inhib = tau fibrillization inhibition (ThT binding); actives 2.1% (n = 270,000); recombinant tau K18 P301L (four-repeat tau fragment), heparin-induced fibrillization, ThT fluorescence; Potency, µM (series often up to 57.4 µM), actives largely listed as inhibitors; P10636; AID 1460; note: nearly all actives have a fitted effect of over 55% in size
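K18 P301L tau (15 uM + 0.24 uM Alexa 594-tagged), heparin 20 uM, NaOAc pH 7, 6 h 37 C; ThT 30 uM, 1 h RT, ex 450/em 510 nm.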
Hits are given with their value; [ ] = another dose, or the depositor's remark. Most compounds without a hit are left out; they make up all but 2.3% or so of the library. Unless noted, calls come from the whole dose curve; as a rule, active = well fitted curve in the direction sought with a large enough effect; inconclusive = small, poorly fitted or top-dose-only effect, or another doubt; inactive = no such curve, though single readings can be large; an effect the other way counts as inactive or inconclusive.

O=C(N/N=C/c1ccc(O)c2ncccc12)c1cccc(Br)c1 was read as Tau fluor cs inconclusive, Tau fibril FP inactive, Coupling enz inactive, USP1-UAF1 inh inactive and Tau ThT inhib 6.31µM.
`O=Cc1coc2c(ccc3ccccc32)c1=O` gave Coupling enz inactive.
CC(=O)Nc1ccc(N(C(=O)CNC(=O)c2ccco2)C(C(=O)NC2CCCC2)c2ccco2)cc1 (centres undefined) was read as Coupling enz inactive and USP1-UAF1 inh inactive.
Cc1cccc(CN2CCC(n3nccc3NC(=O)CCCc3ccccc3)CC2)n1 was read as Coupling enz inactive and USP1-UAF1 inh inactive.
`Cc1ccc(NC(=O)C[n+]2ccn(C3=C([O-])c4ccccc4C3=O)c2)cc1` gave Tau fluor cs inactive, Tau fibril FP inactive, Coupling enz inactive, USP1-UAF1 inh inactive and Tau ThT inhib inconclusive.
CCOc1ccc(N2C(=O)C3Sc4[nH]c(=O)sc4C(/C=C/c4ccccc4)C3C2=O)cc1 (centres undefined) was read as Tau fluor cs inconclusive, Tau fibril FP inactive, Coupling enz inactive, USP1-UAF1 inh inactive and Tau ThT inhib 14µM.
Screening COC(=O)c1ccccc1N/C=C1\CCc2c(c(C)nn2-c2ccccn2)C1=O returned Tau fluor cs inconclusive, Tau fibril FP inconclusive, Coupling enz inactive, USP1-UAF1 inh inconclusive and Tau ThT inhib 14µM.
Screening CCOC(=O)C1=C(COC(=O)c2cccnc2SC)NC(=O)NC1C (centres undefined) returned USP1-UAF1 inh inactive.
For Cc1cc(C)cc(N=Cc2ccc([N+](=O)[O-])s2)c1 the results were Tau fluor cs inactive, Tau fibril FP inactive, Coupling enz inactive, USP1-UAF1 inh 13µM and Tau ThT inhib inconclusive.
For Oc1ccc(Br)cc1-c1nc2cnccn2c1NC1CCCCC1 the results were Tau fluor cs 14µM[quencher], Tau fibril FP inconclusive, Coupling enz inactive, USP1-UAF1 inh inactive and Tau ThT inhib inconclusive.
For COc1cc(-n2nnnc2SC)c(OC)cc1Cl the results were Tau fluor cs inactive, Tau fibril FP inactive, Coupling enz inactive, USP1-UAF1 inh inactive and Tau ThT inhib inactive.
`CCOC(=O)[C@H](Cc1ccc(O)cc1)NC(=O)c1ccccc1` gave Coupling enz inactive.
Screening CCN(CC)CCCNC(=O)CSc1nc2nc(C)c(Cc3ccccc3C)c(C)n2n1 returned Tau fluor cs inactive, Tau fibril FP inactive, USP1-UAF1 inh inactive and Tau ThT inhib inactive.
For CCOc1ccc(NC(=O)Nc2ccc3c(c2)N(C)C(=O)CS3)cc1 the results were Tau fluor cs inconclusive, Tau fibril FP inactive, Coupling enz inactive, USP1-UAF1 inh inactive and Tau ThT inhib inactive.
`COc1cccc(/C=N/N2C(=O)CSC2=S)c1O` gave Tau fluor cs inconclusive, Tau fibril FP inconclusive, Coupling enz inactive, USP1-UAF1 inh inactive and Tau ThT inhib 15.8µM.
O=C(/C=C/c1cccc(F)c1)c1ccc(N2CCOCC2)cc1 was read as Tau fluor cs inconclusive, Tau fibril FP inactive, Coupling enz inactive, USP1-UAF1 inh inactive and Tau ThT inhib 13µM.
For COc1ccc(-c2cc(-c3c(O)c(OC)c4occc4c3OC)[nH]n2)cc1OC the results were Tau fluor cs 14.1µM[quencher], Tau fibril FP inactive, Coupling enz inactive, USP1-UAF1 inh inactive and Tau ThT inhib 11.2µM.
Screening Cc1cc(=O)n2[nH]c(N)c(N=Nc3ccccc3)c2n1 returned Tau fluor cs inactive, Tau fibril FP inactive, Coupling enz inactive, USP1-UAF1 inh inactive and Tau ThT inhib inconclusive.
Screening Cc1noc(C)c1C(=O)N1CCC2(CCCN(C(=O)Nc3ccccc3)C2)CC1 returned Coupling enz inactive.
For COc1ccc(NC(=O)c2cc(C3CC3)nc3c2c(C)nn3-c2ccc(C)cc2)cc1OC the results were Tau fluor cs inconclusive, Tau fibril FP inactive, USP1-UAF1 inh inactive and Tau ThT inhib inactive.
For COc1cc(/C=N/NC(=O)c2sc(N)c(C#N)c2C)cc(Br)c1O the results were Tau fluor cs inconclusive, Tau fibril FP inactive, Coupling enz inactive, USP1-UAF1 inh inactive and Tau ThT inhib 4.5µM.
For CCOC(=O)c1c(C)sc(-c2c(-c3ccc4c(c3)OCCO4)[nH]c3c2c(=O)[nH]c(=O)n3C)c1O the results were Tau fluor cs inconclusive, Tau fibril FP inactive, USP1-UAF1 inh 25.1µM and Tau ThT inhib inconclusive.
`Nc1c(C(=O)CSc2nnnn2-c2ccc(O)cc2)c(=O)[nH]c(=O)n1C1CC1` gave USP1-UAF1 inh inactive.
COC(=O)c1ccc(/C=C(/NC(=O)c2ccccc2)C(=O)N2CCOCC2)cc1 was read as Coupling enz inactive and USP1-UAF1 inh inactive.
For Nc1nc(-c2ccc(Br)s2)c(Br)s1 the results were Tau fluor cs 14.1µM[quencher], Tau fibril FP inactive, Coupling enz inactive, USP1-UAF1 inh inactive and Tau ThT inhib inconclusive.
`CCOc1ccc(/C=N/N(C)c2ccccc2)cc1OC` gave Tau fluor cs inconclusive, Tau fibril FP inconclusive, Coupling enz inactive, USP1-UAF1 inh inconclusive and Tau ThT inhib 7.94µM.
O=C1/C(=C/c2cccnc2)CCc2c1[nH]c1ccccc21 was read as Tau fluor cs inactive, Tau fibril FP inactive, Coupling enz inactive, USP1-UAF1 inh inactive and Tau ThT inhib 7.1µM.
COc1ccc(OC)c(/C=C2\SC(=S)N(C(C(=O)O)c3ccccc3)C2=O)c1 (centres undefined) was read as Tau fluor cs inactive, Tau fibril FP inactive, Coupling enz inactive, USP1-UAF1 inh inconclusive and Tau ThT inhib 15.8µM.
CCCCNC(=O)c1ccc2c(c1)ncn2-c1cc(OC)ccc1OC was read as Tau fluor cs inactive, Tau fibril FP inactive, USP1-UAF1 inh inactive and Tau ThT inhib inactive.
COc1ccc2c(c1)Cc1sc(NC(=O)c3cccc(F)c3)nc1-2 was read as Tau fluor cs inconclusive, Tau fibril FP inactive, USP1-UAF1 inh inconclusive and Tau ThT inhib 3.2µM.
Screening COc1ccc2nc(Nc3nc4cc5c(cc4s3)OCO5)sc2c1 returned Tau fluor cs 7.9µM[quencher], Tau fibril FP inactive, Coupling enz inactive, USP1-UAF1 inh inactive and Tau ThT inhib 2.8µM.
Cc1cc(C)c(NC(=O)C(C)n2nnc3sc4c(c3c2=O)CCCC4)c(C)c1 (centres undefined) was read as Tau fluor cs inactive, Tau fibril FP inactive, USP1-UAF1 inh inactive and Tau ThT inhib inactive.
Screening Cc1c(C(=O)N/N=C/c2ccc(-c3ccccc3[N+](=O)[O-])o2)sc(N)c1C#N returned Tau fluor cs inconclusive, Tau fibril FP inactive, Coupling enz -33.4, USP1-UAF1 inh inactive and Tau ThT inhib inconclusive.
Screening Cc1ccccc1OCCn1c(CCNC(=O)C2CCCCC2)nc2ccccc21 returned Tau fluor cs inactive, Tau fibril FP inactive, USP1-UAF1 inh inactive and Tau ThT inhib inactive.
`O=[N+]([O-])c1cccc(/C=C/c2nc(C=Nc3ccc4ccccc4c3)c(O)o2)c1` gave Tau fluor cs inactive, Tau fibril FP inactive, Coupling enz inactive, USP1-UAF1 inh inactive and Tau ThT inhib 2µM.
